# Results as given in PubChem BioAssay AID743182 (Broad Institute, 2013).
# Activity calls are given as the source filed them.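 How the source made its calls: active means cell killing with a fitted half-maximal concentration at most twice the top valid dose tested; inconclusive means flat curve with 30 to 70% signal loss, or poor fit; inactive means the rest.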
# Assay: viability loss in HEK293 cells – cell-based, luminescence, dry powder, set 8, cytotoxicity control, dose response (AID 743182)
# Conditions: HEK293T viability, CellTiter-Glo ATP luminescence, 72 h; series mostly up to 26 µM; activity change, negative = cytotoxicity: at the top concentration
row,SMILES,"activity change, negative = cytotoxicity"
1,CSc1ccc(/C=N/NC(=O)c2ccc3nc[nH]c3c2)cc1,-5.84% (inactive)
2,O=C(N/N=C/c1c[nH]c2ccccc12)c1cccs1,-12.9% [at 12 µM] (inactive)
3,O=C(N/N=C/c1c[nH]c2ccccc12)c1cccc(O)c1,-7.33% (inactive)
